Lassa entry inh: qHTS for Inhibitors of binding or entry into cells for Lassa Virus | Lassa virus pseudotype entry inhibition, cell reporter | actives 1.2% (n = 300,000) | Potency, µM (titrated, usually from 37.9 µM), without a hit: at the top dose activity change, negative = inhibition, usual class: inhibitors; calls by dose curve; tested in HEK293 cells; also: potency is read from the fitted curve at half-maximal effect; nearly all actives have a fitted effect of over 50% in size
HCMV inh: qHTS Assay for inhibitors of the human cytomegalovirus (HCMV). HFF cells, HCMV-luciferase reporter, 72 h; stronger effect = lower value. activity change, negative = inhibition, % at 57.5 µM. actives 4.5% (n = 410,000); in the data active = activity change below about -60%; inconclusive = no clear call, values can overlap the other calls; inactive = above about -39%
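Two-dose cell screen: HFF monolayers treated with compounds and infected with luciferase-expressing HCMV at 1 PFU/cell, 72 h at 37C, then lysed for luciferase measurement.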
HCV inh: qHTS Assay for Inhibitors of Hepatitis C Virus (HCV); AID 651820, 2012; actives 3.4% (n = 340,000); Huh7.5.1 HCVcc-Cre infection, luciferase reporter, 44 h; Potency, µM (top dose mostly 41.8 µM), for inactives: top-dose activity change, negative = inhibition, usual class: inhibitors; active = well fitted inhibition curve with a large enough effect; inconclusive = small, poorly fitted or top-dose-only effect, or another doubt; inactive = no such curve, though single readings can be large or run the other way; also: potency is read from the fitted curve at half-maximal effect
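Compounds are dispensed onto cells plated 4 h earlier at 1,000 per well, with HCVcc-Cre virus (about 0.5 moi) added next. Following 44 h of culture, luminescent signal is measured for 15 sec after 15 min with substrate at room temperature.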
MARV entry inh: qHTS for inhibitors of binding or entry into cells for Marburg Virus. actives 1.8% (n = 300,000). AID 540276, 2011. Marburg virus pseudotyped entry inhibition, cell reporter. Potency, µM (top dose mostly 37.8 µM), for inactives: at the highest dose activity change, negative = inhibition, usual class: inhibitors; calls by dose curve; tested in HEK293 cells; also: potency is read from the fitted curve at half-maximal effect
FMDV inh: High Throughput Screening for Foot and Mouth Disease Virus Antivirals | FMDV antiviral cell-based qHTS | Potency, µM (doses to about 57.9 µM), for the others: at the highest dose activity change, negative = inhibition, actives largely listed as inhibitors | actives 1.2% (n = 410,000) | AID 1159524, 2015; calls by dose curve; tested in HEK293T cells; also: read-out not given here; potency is read from the fitted curve at half-maximal effect; nearly all actives have a fitted effect of over 45% in size
Numbers without * were called inactive; [ ] = another dose, or the depositor's remark. Sampled rows, rich in hits. Any-hit rate of the full collection: about 7.9%. % is scaled to controls: 0 for no effect and ±100 for the full control effect.

`O=C(N/N=C/c1cn(-c2cccs2)nc1-c1ccccc1)c1ccc(O)cc1` gave Lassa entry inh inconclusive, HCMV inh -33, HCV inh inconclusive, MARV entry inh inconclusive and FMDV inh -25%.
Screening COc1cccc(-c2ccc3c(N)c(C(=O)NCc4ccc(Cl)cc4)sc3n2)c1 returned Lassa entry inh 7.9µM*, HCMV inh -24, MARV entry inh -14%[46.1 µM] and FMDV inh -4%.
C=CCNc1ncnc2c1[nH]c1ccc(C)cc12 was read as Lassa entry inh -15%, HCMV inh -68*, HCV inh inconclusive and MARV entry inh inconclusive.
O=C(CSc1ccccn1)Nc1nonc1[N+](=O)[O-] was read as HCMV inh 54, HCV inh 7% and FMDV inh 32µM*.
Screening O=C(NC(=S)N1CCN(c2ccccn2)CC1)c1ccccc1 returned Lassa entry inh 1%, HCMV inh -20, HCV inh 10%, MARV entry inh 0% and FMDV inh -22%.
For CCn1cc(C(=O)NCCCN2CCCC(C)C2)c(=O)c2cc(S(=O)(=O)N3CCc4ccccc4C3)ccc21 (stereo not given) the results were Lassa entry inh inconclusive, HCMV inh -74*, HCV inh 11µM*, MARV entry inh inconclusive and FMDV inh -16%.
For CC1=C2[C@H](O)[C@H]([C@@H](C)C(=O)NCCC(C)C)CC[C@@]2(C)C=CC1=O the results were MARV entry inh 23%[14.2 µM].
`Cc1ccsc1CN(Cc1ccco1)C(=O)c1ccc(Cl)cc1` gave Lassa entry inh -13%[46.1 µM], HCMV inh -16, MARV entry inh -3%[46.1 µM] and FMDV inh 0%.
O=c1[nH]c(=O)n2c(c1-c1ccccc1)OC(CBr)C2 (stereo not given) was read as HCMV inh -16 and FMDV inh 0%.
`Cn1c(=O)c2c(nc(CN3CCN(Cc4ccccc4)CC3)n2Cc2ccc(Cl)cc2)n(C)c1=O` gave HCMV inh -103*, HCV inh inconclusive, MARV entry inh 0% and FMDV inh -9%.
`COc1ccc2c(-c3ccccc3)cc(SCC(=O)NC3CCS(=O)(=O)C3)nc2c1` (stereo not given) gave Lassa entry inh inconclusive, HCMV inh -40, HCV inh -5%, MARV entry inh inconclusive and FMDV inh -20%.
For Cc1cccc(N(CC(=O)N(C)Cc2ccccc2)S(=O)(=O)c2ccccc2)c1C the results were Lassa entry inh -13%[46.1 µM], HCMV inh -63*, MARV entry inh inconclusive and FMDV inh -5%.
For CCCCOC(=O)Nc1nnc(-c2ccccc2OC)s1 the results were Lassa entry inh -19%, HCMV inh -83*, HCV inh 4%, MARV entry inh 8% and FMDV inh -2%.
Cc1cc2c(c(-c3ccc4nc(C)ccc4c3)c1)OC(CNC(=O)Cc1ccn(C)c1)C2 (stereo not given) was read as FMDV inh 5%.
For CCOC(=O)c1sc2cccc(F)c2c1S(=O)(=O)Nc1ccccc1F the results were Lassa entry inh 4%[46.1 µM], HCMV inh 14 and FMDV inh 0%.
NS(=O)(=O)c1ccc(CCNCc2cc(Cl)ccc2OCc2ccccc2)cc1 was read as Lassa entry inh -21%[46.1 µM], HCMV inh -67*, HCV inh 22µM*, MARV entry inh inconclusive and FMDV inh inconclusive.
For COc1cccc(NC(=O)N(CCC(C)C)C2CCN(C(C)C)CC2)c1 the results were Lassa entry inh 28%[46.1 µM], HCMV inh 13 and FMDV inh -22%.
For COc1ccc(OC)c(C(=O)Nc2c(O)ccc3ccccc23)c1 the results were Lassa entry inh inconclusive, HCMV inh 31, HCV inh inconclusive, MARV entry inh 6% and FMDV inh 19%.
For Cc1ccc(C2c3c(-c4ccccc4O)n[nH]c3C(=O)N2CCc2ccccc2)cc1 (stereo not given) the results were Lassa entry inh inconclusive, HCMV inh -94*, MARV entry inh inconclusive and FMDV inh -16%.
Screening Cc1ccc(NC(=O)Cn2ccn(-c3ccccc3)c(=O)c2=O)cc1 returned Lassa entry inh -13%[46.1 µM], HCMV inh -30 and FMDV inh -8%.
`O=C(COC(=O)c1ccccc1NCCO)Nc1cc(C(F)(F)F)ccc1N1CCOCC1` gave Lassa entry inh -17%[46.1 µM], HCMV inh 10, HCV inh inconclusive, MARV entry inh inconclusive and FMDV inh -26%.
Nc1ncc(Br)cc1S(=O)(=O)Nc1cc(C(F)(F)F)cc(C(F)(F)F)c1 was read as Lassa entry inh 14µM*, HCMV inh -101*, HCV inh inconclusive, MARV entry inh inconclusive and FMDV inh -9%.
Screening COc1ccccc1OCCCCCCN1CCOCC1 returned HCMV inh -84*, HCV inh 31% and FMDV inh -2%.
Screening O=C(Nc1ccc([N+](=O)[O-])cc1)N1CCc2ccccc2C1 returned Lassa entry inh 15%, HCMV inh 6, HCV inh 10µM*, MARV entry inh -22% and FMDV inh 33%.
Screening OCCN1CCN(c2ncnc3c2sc2nc(N4CCOCC4)c4c(c23)CCC4)CC1 returned Lassa entry inh -11%, HCMV inh 3, HCV inh 11µM* and MARV entry inh inconclusive.
O=C(Nc1ccccc1)c1ccc(Br)o1 was read as Lassa entry inh inconclusive, HCMV inh -62*, HCV inh -12%, MARV entry inh inconclusive and FMDV inh 63%.
For c1ccc2c(c1)N1CCCN=C1N2CCN1CCCCC1 the results were Lassa entry inh -26%, HCMV inh inconclusive, HCV inh inconclusive, MARV entry inh 13µM* and FMDV inh -9%.
Screening CC(=O)NC(C)(c1ccccc1)c1nc(-c2cc(F)cc(F)c2)cs1 (stereo not given) returned HCMV inh 30 and FMDV inh -11%.
Screening COC(=O)c1ccc(C)c(NS(=O)(=O)c2ccc(OC)cc2)c1 returned Lassa entry inh inconclusive, HCMV inh -91*, HCV inh -21%, MARV entry inh inconclusive and FMDV inh 35%.
For Cc1ccc(S(=O)(=O)N2CCCCC2)cc1NC(=O)CNC(C)c1ccc(Cl)c(Cl)c1 (stereo not given) the results were HCMV inh -1, HCV inh 8.9µM* and FMDV inh -14%.
For COc1ccc(S(=O)(=O)N(C)CC(=O)NC2CC2)cc1OC the results were Lassa entry inh 1%[46.1 µM], HCMV inh -9, HCV inh 3%, MARV entry inh 32%[46.1 µM] and FMDV inh 29%.
Screening Cc1ccc(CN2C(=O)CN=C(c3ccccc3)c3ccccc32)cc1 returned Lassa entry inh -23%, HCMV inh -74*, HCV inh 16%, MARV entry inh inconclusive and FMDV inh inconclusive.
